An excerpt weighted towards active compounds, which were near 8.1% of everything screened.
Hedgehog inh = blocks Sonic Hedgehog signaling | Shh-LIGHT2 Gli-luciferase reporter, 30 h | inhibition, % (test concentration not listed) | hit rate 2.1% among 22,000 | AID 2313;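 active means mean inhibition across valid replicates above about 65%, limit read from the data; inconclusive means mean under the limit, yet half or more replicates past it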;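 further: pathway switched on by Shh-conditioned medium diluted 1 in 25 in low serum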
MITF inhib = blocks MITF activity; TRPM1 promoter luciferase, luminescence, 24 h; inhibition, % (no concentration beside the values); hit rate 0.28% among 37,000; AID 2240; in the data active means inhibition above about 85%; inconclusive means no clear call, values can overlap the other calls; inactive means below about 68%;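 further: human melanocyte line stably carrying TRPM1 promoter luciferase reporter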
NOMO-1 viab = STK33 inhibitor candidate reducing NOMO-1 cell viability. NOMO-1 AML viability, CellTiter-Glo luminescence, 72 h. inhibition, % (concentration not given with the values). hit rate 7.5% among 37,000. AID 2330; in the data active means inhibition above about 80%; inconclusive means no clear call, values can overlap the other calls
The depositor's hits bear a star; ? = inconclusive; / = not tested or not shown; ! = a repeat was not active.

SMILES	Hedgehog inh	MITF inhib	NOMO-1 viab
CCN(CC)c1ccc2cc(C(N)=O)c(=Nc3ccc(F)cc3)oc2c1	-27	2	94*
Cc1ccc(S(=O)(=O)N(C)C[C@@H]2Oc3ccc(NS(=O)(=O)c4cccs4)cc3C(=O)N([C@H](C)CO)C[C@H]2C)cc1	/	-2	-2
C[C@H](CO)N1C[C@H](C)[C@H](CN(C)S(=O)(=O)c2ccc(F)cc2)Oc2ccc(NC(=O)CCC(F)(F)F)cc2CC1=O	-34	20	126*
COc1ccc(S(=O)(=O)Nc2cccc3c2O[C@@H](CN(C)C(=O)NC(C)C)[C@@H](C)CN([C@@H](C)CO)C3=O)cc1	-83	9	8
C[C@@H]1CN([C@H](C)CO)C(=O)c2cc(NC(=O)Nc3cccc4ccccc34)ccc2O[C@@H]1CN(C)Cc1ccncc1	/	3	15
Clc1ccc(COC(Cn2ccnc2)c2ccc(Cl)cc2Cl)c(Cl)c1 (centres undefined)	65*!	11	28
C[C@@H]1CN([C@H](C)CO)C(=O)c2cccc(NC(=O)C3CCCCC3)c2O[C@@H]1CN(C)Cc1ccc(-c2ccccc2)cc1	-13	23	110*
C[C@H]1CN([C@@H](C)CO)C(=O)c2cc(NC(=O)Nc3cccc4ccccc34)ccc2O[C@H]1CN(C)Cc1ccncc1	/	7	108*
CC1CCC(O)C2C=CC(C)(O)C(C)(C(=O)CCO)C12 (centres undefined)	19	-6	6
O=C(CCCN1C(=O)c2ccccc2C1=O)Nc1cccc(Cl)c1	/	-8	-9
C[C@H]1CN([C@@H](C)CO)C(=O)Cc2cc(NC(=O)Nc3ccc(F)cc3)ccc2O[C@H]1CN(C)Cc1ccccc1	/	-5	11
Cc1ccc(S(=O)(=O)Nc2ccc3c(c2)C(=O)N([C@@H](C)CO)C[C@@H](C)[C@H](CN(C)S(=O)(=O)c2cn(C)cn2)O3)cc1	-1	-8	-8
C[C@H]1CN([C@@H](C)CO)C(=O)c2cc(NS(=O)(=O)c3ccc(Cl)cc3)ccc2O[C@@H]1CN(C)Cc1ccc(-c2ccccc2)cc1	/	-4	38
O=C(O)C1CCCCC1C(=O)Nc1ccc([N+](=O)[O-])cc1 (centres undefined)	/	-6	-3
COc1ccc(C(=O)Nc2ccc(Cl)cc2)cc1S(=O)(=O)Nc1ccc(Cl)cc1	-23	27	70
Cc1noc(C)c1S(=O)(=O)Nc1ccc2c(c1)CC(=O)N([C@@H](C)CO)C[C@@H](C)[C@@H](CN(C)C(=O)NC(C)C)O2	-17	-8	23
C[C@@H]1CN([C@@H](C)CO)C(=O)c2cccc(NS(C)(=O)=O)c2O[C@@H]1CN(C)Cc1ccc(C(=O)Nc2ccccc2N)cc1	/	16	123*
C(=NCc1ccco1)c1cn(-c2ccccc2)nc1-c1ccccc1	-90	-8	105*
Cc1noc(C)c1NC(=O)Nc1cccc2c1O[C@H](CN(C)CC1CC1)[C@H](C)CN([C@H](C)CO)C2=O	-44	0	2
CCS(=O)(=O)c1nc2ccccc2n1CC(N)=O	/	10	8
C[C@H](CO)N1C[C@H](C)[C@@H](CN(C)C(=O)Nc2ccc(C(F)(F)F)cc2)Oc2ccc(NC(=O)Nc3ccc(C(F)(F)F)cc3)cc2C1=O	19	40	104*
COc1ccc(NC(=O)CSc2nc3ccccc3c(=O)n2-c2ccc(C)cc2)c(OC)c1	/	7	-12
Cc1noc(C)c1S(=O)(=O)Nc1cccc2c1O[C@H](CN(C)C(=O)Nc1ccccc1)[C@H](C)CN([C@@H](C)CO)C2=O	30	-4	6
CC1(C)CC(=O)c2c(O)cc(OCC(=O)c3ccccc3)cc2O1	/	-59	-6
C[C@H]1CN([C@@H](C)CO)C(=O)Cc2cc(NC(=O)CCC(F)(F)F)ccc2O[C@@H]1CN(C)S(=O)(=O)c1ccc(F)cc1	/	7	16
SMILES	Hedgehog inh	MITF inhib	NOMO-1 viab
Cc1cc(C)c(NC(=O)C(C)N(c2ccccc2)S(C)(=O)=O)c(C)c1 (centres undefined)	/	-8	-8
C[C@@H]1CN([C@H](C)CO)C(=O)c2cc(NC(=O)Nc3ccccc3)ccc2O[C@@H]1CN(C)S(=O)(=O)c1ccc(F)cc1	-16	4	19
CC1OC(OC2C(CO)OC(OC(=O)[C@]34CCC(C)(C)CC3C3=CCC5[C@@]6(C)CC[C@H](OC7OC(C)C(OC8OCC(O)(COC9OCC(O)C(OC%10OCC(OC%11OCC(O)(CO)C%11O)C(O)C%10O)C9O)C8O)C(O)C7O)C(C)(C)C6CC[C@@]5(C)[C@]3(C)CC4)C(O)C2O)C(O)C(O)C1O (some centres undefined)	3	-6	100*
C[C@@H]1CN([C@@H](C)CO)C(=O)Cc2cc(NC(=O)Nc3ccc(C(F)(F)F)cc3)ccc2O[C@@H]1CN(C)Cc1ccc(Cl)c(Cl)c1	-21	20	115*
Cc1cccc(C)c1NC(=O)CN(c1ccc(Br)cc1)S(C)(=O)=O	/	-14	14
C[C@@H]1CN([C@@H](C)CO)C(=O)c2cc(NC(=O)CCCCCC(=O)Nc3ccccc3N)ccc2O[C@H]1CN(C)Cc1ccccc1	/	12	18
CC(C)NC(=O)N(C)C[C@H]1Oc2ccc(NC(=O)Nc3ccc(C(F)(F)F)cc3)cc2CC(=O)N([C@@H](C)CO)C[C@@H]1C	/	0	7
C[C@@H]1CCCCO[C@H](CN(C)Cc2ccc(C(=O)O)cc2)[C@@H](C)CN([C@H](C)CO)C(=O)c2cc(NC(=O)c3ccccc3)ccc2O1	/	-1	0
Cc1ccc(NC(=O)c2ccco2)c(NC(=O)COc2ccccc2Cl)c1	/	-1	-6
CC(=O)Nc1cccc(NC(=O)CNc2ccc(C(F)(F)F)cc2[N+](=O)[O-])c1	/	7	-12
O=C(Nc1ccc(-c2ccccc2)cc1)C1CC1c1ccccc1 (centres undefined)	39	23	32
O=C(CSc1ncnc2scc(-c3ccc(Br)cc3)c12)Nc1ccccc1	/	-5	7
COc1ccc(S(=O)(=O)Nc2cccc3c2O[C@H](CN(C)CC2CC2)[C@H](C)CN([C@@H](C)CO)C3=O)cc1	-38	-4	-6
COc1cc2c(cc1-c1coc3c4c(ccc3c1=O)OC(C)(C)C=C4)OCO2	-5	-11	87*
COc1cccc(-c2nc(SCC(=O)Nc3cccc(C(F)(F)F)c3)[nH]c(=O)c2C#N)c1	/	-5	-7
C[C@@H]1CN([C@H](C)CO)C(=O)c2cccc(NC(=O)c3ccc(-c4nccs4)cc3)c2O[C@@H]1CN(C)Cc1ccc(-c2ccccc2)cc1	14	-12	60
CCN(CC)CCNc1ccc(CO)c2sc3ccccc3c(=O)c12	?	20	102*
C[C@@H]1CCCCO[C@@H](CN(C)CC2CCCCC2)[C@@H](C)CN([C@H](C)CO)C(=O)c2cc(NC(=O)Nc3cccc4ccccc34)ccc2O1	-10	-20	112*
C[C@@H]1CN([C@H](C)CO)C(=O)Cc2cc(NS(=O)(=O)c3ccc(Cl)cc3)ccc2O[C@@H]1CN(C)CC1CCCCC1	-10	11	114*
C[C@@H]1CN([C@H](C)CO)C(=O)c2cccc(NC(=O)Nc3ccc(C(F)(F)F)cc3)c2O[C@H]1CN(C)C(=O)Nc1ccccc1	-14	12	93*
Cn1nnnc1SCC(=O)Nc1ccc(N2CCOCC2)c(Cl)c1	/	-36	6
COc1ccc(S(=O)(=O)Nc2ccc3c(c2)C(=O)N([C@H](C)CO)C[C@@H](C)[C@H](CN(C)Cc2ccc(C(=O)Nc4ccccc4N)cc2)O3)cc1	/	3	-1
CC(C)NC(=O)Nc1cccc2c1O[C@H](CN(C)S(=O)(=O)c1ccc(Cl)cc1)[C@H](C)CN([C@@H](C)CO)C2=O	20	-5	7
N#C/C(=C\Nc1cnccn1)S(=O)(=O)c1ccc(C(F)(F)F)cn1	-13	14	16

Screening data as filed in PubChem.
